Compound activity deposited in PubChem BioAssay by National Center for Advancing Translational Sciences (NCATS).
Rows were chosen to be rich in hits. Some 1.2% of all compounds tested hit in one or more screens of this group.
gsp antagonist – qHTS for Antagonists of gsp, the Etiologic Mutation Responsible for Fibrous Dysplasia/McCune-Albright Syndrome: qHTS; gsp-mutant cells, cAMP HTRF, 30 min; Potency, µM (highest dose often 76.9 µM), inactives show at the top dose activity change, negative = inhibition, usual class: inhibitors; 340,000 compounds, 0.4% hits; calls by dose curve; cell line not stated here;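 also: intracellular cAMP measured with PDE inhibitor Ro 20-1724 present during compound exposure; potency is read from the fitted curve at half-maximal effect; % is scaled to controls: 0 for no effect and ±100 for the full control effect; nearly all actives have a fitted effect of over 65% in size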
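HTRF cAMP measurement after 30 min RT detection following 30 min, 37C compound treatment alongside […] (added as 300 uM solution) in G418-selected cells seeded at 2000/well and grown 16–24 h.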
RXFP1 antagonist – qHTS Assay for Antagonists of the Relaxin Receptor RXFP1. HEK293-RXFP1, relaxin-stimulated cAMP HTRF, 30 min; hits give low values. activity change, negative = inhibition, % at 57.5 µM. 350,000 compounds, 0.59% hits. AID 1259400, 2018;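 active = activity change of -60% or lower, but not beyond a set lower limit; inconclusive = change between -60% and -40%, or beyond the set limit; inactive = change above -40%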; also: % is scaled to controls: 0 for no effect and ±100 for the full control effect
Target sequence (Q9HBX9 whole entry, looked up): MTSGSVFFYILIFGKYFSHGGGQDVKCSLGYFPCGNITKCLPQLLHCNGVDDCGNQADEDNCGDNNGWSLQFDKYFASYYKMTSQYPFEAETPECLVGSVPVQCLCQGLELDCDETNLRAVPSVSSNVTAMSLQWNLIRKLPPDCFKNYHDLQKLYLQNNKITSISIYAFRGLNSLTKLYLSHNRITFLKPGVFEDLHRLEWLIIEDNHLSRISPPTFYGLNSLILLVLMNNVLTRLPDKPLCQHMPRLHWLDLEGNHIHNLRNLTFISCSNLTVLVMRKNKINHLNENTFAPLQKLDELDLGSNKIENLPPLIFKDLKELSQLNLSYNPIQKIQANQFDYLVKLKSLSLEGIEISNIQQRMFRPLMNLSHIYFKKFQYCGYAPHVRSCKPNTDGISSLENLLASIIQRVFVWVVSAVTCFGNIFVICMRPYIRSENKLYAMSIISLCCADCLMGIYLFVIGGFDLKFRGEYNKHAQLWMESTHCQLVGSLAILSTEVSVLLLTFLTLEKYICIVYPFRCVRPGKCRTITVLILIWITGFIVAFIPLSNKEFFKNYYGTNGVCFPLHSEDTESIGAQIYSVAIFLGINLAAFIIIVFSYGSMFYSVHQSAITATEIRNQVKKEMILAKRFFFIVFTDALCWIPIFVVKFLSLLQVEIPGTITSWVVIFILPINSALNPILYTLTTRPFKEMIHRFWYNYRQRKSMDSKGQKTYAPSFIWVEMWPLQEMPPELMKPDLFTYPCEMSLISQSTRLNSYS
gsp agonist – qHTS for Agonist of gsp, the Etiologic Mutation Responsible for Fibrous Dysplasia/McCune-Albright Syndrome: qHTS. Potency, µM (titrated, usually from 76.9 µM), for the others: at the top dose activation (cAMP increase), actives largely listed as activators. gsp mutant cells, cAMP HTRF, 30 min. 340,000 compounds, 0.13% hits. AID 624287, 2012; active = well fitted activation curve with a large enough effect; inconclusive = small, poorly fitted or top-dose-only effect, or another doubt; inactive = no such curve, though single readings can be large or run the other way; cell line not stated here;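 also: phosphodiesterase inhibitor Ro 20-1724 added with compounds to block cAMP breakdown; potency is read from the fitted curve at half-maximal effect; nearly all actives have a fitted effect of over 60% in size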
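Cells in DMEM/10% FBS with G418 were pretreated with compounds in DMSO plus […] (300 uM stock) for 30 min at 37C. cAMP was measured by HTRF (cAMP-d2 plus anti-cAMP antibody-K) after 30 min at room temperature.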
Akt phos inh – HTS Assay for Inhibitors of Akt Phophorylation: Primary Screen. Neuro2A IGF-stimulated pAkt S473 HTRF, 20 min; hits give low values. activity change, % for hits at 50 µM. 360,000 compounds, 0.32% hits. AID 651550, 2012; in the data active = activity change below about -80%; inconclusive = mostly about -51% to -80%; also: % is scaled to controls: 0 for no effect and ±100 for the full control effect
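Neuro2A cells in DMEM with 0.5% FBS, overnight at 37 deg C, given compound at single 50 µM final, then IGF (6 nM final) for 20 min at 37 deg C. Lysed; phospho-Akt Ser473 by HTRF after 24 h, 665/615 ratio.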
RXFP1 agonist – qHTS Assay for Agonists of the Relaxin Receptor RXFP1; HEK293T-RXFP1 cAMP TR-FRET, 30 min; response scale: percent of porcine relaxin response, buffer zero; Potency, µM (top dose mostly 57.5 µM), for inactives: at the top dose activation, actives largely listed as activators; 370,000 compounds, 0.3% hits; AID 2676, 2010; active = well fitted activation curve with a large enough effect; inconclusive = small, poorly fitted or top-dose-only effect; also: potency is read from the fitted curve at half-maximal effect; % is scaled to controls: 0 for no effect and ±100 for the full control effect; nearly all actives have a fitted effect of over 60% in size
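cAMP rise read by TR-FRET after 30 min, 37C compound exposure (up to 58 uM) in RXFP1-transfected HEK293 cells with Ro 20174 present. EC50 from Hill-equation fits, with 29 nM porcine relaxin as 100% and buffer as basal.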
* hit, by the source's call; i = inactive; ? = inconclusive; nt = not tested or not shown; ! = a repeat was not active; [ ] = dose if it differs, or a comment.

SMILES	gsp antagonist	RXFP1 antagonist	gsp agonist	Akt phos inh	RXFP1 agonist
CCOCCOC(C)=O	nt	13	nt	nt	nt
Fc1cc(Br)ccc1CBr	nt	12	nt	nt	nt
COCCNC(=O)c1c(N)n(Cc2ccco2)c2nc3ccccc3nc12	9%	-4	-3%	i	4%
CN(C)c1ccc(/C=C/C=C/c2sc3ccccc3[n+]2C)cc1	28µM*	?	-122%	i	-17%
CN(C)c1ccc(/C=C/c2cc[n+](C)c3ccccc23)cc1	?	-95*!	-128%	i	-8%
O=C(c1ccc(Cl)cc1)C1CCCN(Cc2ccc3c(c2)OCCO3)C1 (stereo not drawn)	7%	-73*	-5%[15.4 µM]	i	0%
Nc1c(C(=O)OC2CCCCC2)c2nc3ccccc3nc2n1CC1CCCO1 (stereo not drawn)	?	-62*	-29%	i	2%
Cc1cc(C(C#N)c2ccc(Cl)cc2)c(Cl)cc1NC(=O)c1cc(I)cc(I)c1O (stereo not drawn)	?	-112*	nt	i	0%
Cc1ccccc1CN1C(=O)CN=C(c2ccccc2)c2cc(Cl)ccc21	nt	-95*	nt	nt	1%
CC1(C)CC/C(=C\c2ccc(Cl)cc2)C1(O)Cn1cncn1 (stereo not drawn)	nt	-35	nt	nt	nt
CCC(=O)C(CCN(C)C)(c1ccccc1)c1ccccc1	nt	9	nt	nt	nt
O=c1[nH]c(=O)n(-c2cccc(Cl)c2)c(O)c1C=NCCCN1CCOCC1	4%	-10	-1%	i	0%
O=C(N[C@H]1N=C(c2ccccc2F)c2cccc3c2N(CC3)C1=O)c1cc2ccccc2[nH]1	nt	-23	nt	nt	nt
CN1C(=O)/C(=C/c2cccn2-c2ccc3ccccc3c2)C(=O)NC1=S	9%	-97*	1%	i	2%
CC(C)(N)Cc1ccccc1Cl	nt	20	nt	nt	nt
CCN(CCNc1ccc([N+](=O)[O-])c2cccnc12)S(=O)(=O)c1ccccc1	-5%	-4	14%	i	1%
O=C1OC(CCN2CCCCC2)OC1(c1ccccc1)c1ccccc1 (stereo not drawn)	nt	21	nt	nt	nt
O=C(C1CC(=O)N(C2CCCCC2)C1)N1CCC2(CC1)OCCO2 (stereo not drawn)	11%	-6	-11%	-110%*	0%
CCOP(=O)(OCC)C(CC)N1CCOCC1 (stereo not drawn)	-2%	0	4%	-118%*	1%
ClCCN1CCCC1	nt	2	nt	nt	nt
O=C1OCc2cc(N=Nc3c(O)[nH]c(=O)[nH]c3=O)ccc21	13%	9	?	i	10µM*
C1CN2CCC1CC2	nt	-8	nt	nt	nt
COc1ccc(-n2c(O)c(/C=C3\C=Nc4ccc(Br)cc43)c(=O)[nH]c2=O)c(OC)c1	-18%	-71*	?	i	-3%
CC(C(O)c1ccccc1)N(C)C/C=C/c1ccccc1 (stereo not drawn)	nt	-9	nt	nt	nt
CCON=C(CC)C1=C(O)CC(c2c(C)cc(C)cc2C)CC1=O (stereo not drawn)	nt	-34	nt	nt	nt
SMILES	gsp antagonist	RXFP1 antagonist	gsp agonist	Akt phos inh	RXFP1 agonist
Cc1ccccc1C1=NCC(=O)N(CC(=O)N2CCCCC2)c2sc(C)c(C)c21	7.1µM*	-6	-29%	i	1%
C=CCN1CC[C@]23CCCC[C@H]2[C@H]1Cc1ccc(O)cc13	nt	10	nt	nt	nt
COc1cc(CC2(CCc3ccncc3)C(=O)NC(=O)NC2=O)cc(OC)c1OC	6%	-79*	4%	i	0%
COc1ccc(OC)c(CCNCc2c(C(=O)O)c(C)n(Cc3ccc(F)cc3Cl)c2C)c1	nt	-63*	nt	nt	0%
c1ccc(CCCN2CCN(CCOC(c3ccccc3)c3ccccc3)CC2)cc1	-10%	nt	nt	i	nt
CC[C@H](OC(C)=O)C(C[C@H](C)NC)(c1ccccc1)c1ccccc1	nt	-22	nt	nt	nt
O=C1NC(=O)N(c2ccccc2)C(=O)/C1=C/c1ccc(Sc2ccccc2)o1	-3%	-109*	?	i	5%
CC(Cc1ccccc1)N(C)Cc1ccco1 (stereo not drawn)	nt	7	nt	nt	nt
Fc1ccc(C(OCCN2CCN(CCCc3ccccc3)CC2)c2ccc(F)cc2)cc1	nt	-73*	nt	nt	nt
COc1ccccc1C(=O)Nc1ccc2nc(SCC(=O)N3CCCc4ccccc43)sc2c1	nt	-9	nt	nt	?
CO/C=C(/C(=O)OC)c1ccccc1Oc1cc(Oc2ccccc2C#N)ncn1	nt	-28	nt	nt	nt
Oc1cc(Cl)ccc1Oc1ccc(Cl)cc1Cl	-23%	-77*!	nt	i	nt
CCc1ccc(CN2CCN(Cc3ccc(SC)cc3)CC2)cc1	7%	-62*	3%[15.4 µM]	i	0%
Cc1ccc(OCC(=O)N2CCN(CCc3ccncc3)CC2)cc1	nt	6	nt	nt	-3%
CCc1ccc(C2CCNCC2)cc1	nt	-6	nt	nt	nt
CC[N+]1(CC)CCC(OC(=O)C(O)(c2ccccc2)c2ccccc2)C1 (stereo not drawn)	nt	10	nt	nt	nt
O=c1c2ccccc2nc(CSc2ncnc3nc[nH]c23)n1-c1ccccc1	20%	0	-9%	-84%*	?
Cc1[nH]n(-c2ccccc2)c(=O)c1C(c1ccc([N+](=O)[O-])cc1)c1c(C)[nH]n(-c2ccccc2)c1=O	25µM*	-11	?	i	0%
CC(C)n1c(O)c(C2c3cc(Cl)ccc3Oc3[nH]c(=O)n(C(C)C)c(=O)c32)c(=O)[nH]c1=O (stereo not drawn)	-21%	-84*	17%[15.4 µM]	i	1%
NCC(CC(=O)O)c1ccc(Cl)cc1 (stereo not drawn)	11%	3	-15%	-108%*	-1%
COC(=O)N(c1ccccc1)P1(=S)OCCO1	12%	6	-11%	i	-1%
Cc1ccccc1CN1C(=O)C(C)N=C(c2ccccc2)c2ccccc21 (stereo not drawn)	nt	-70*	nt	nt	2%
O=C(COc1ccc(S(=O)(=O)N2CCCCC2)cc1)N1CCN(Cc2ccccc2)CC1	-16%	5	32µM*	i	2%
COc1ccc(OC)c(CNCCc2ccc(OC)c(OC)c2)c1	3%	10	-19%	i	-1%
